Nrf2 ARE act: qHTS of Nrf2 Activators. AREc32 ARE-luciferase reporter (MCF7-derived line), luminescence, 24 h. Potency, µM (highest dose often 46.1 µM), without a hit: top-dose activation, hits mostly activators. actives 0.31% (n = 410,000); further: potency means the concentration at half of the fitted maximal effect; % of control where 0% means no effect; nearly all actives have a fitted effect of over 65% in size
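Luciferase luminescence (Steady-Glo, 30 min at room temperature) served as the read-out of ARE activation in AREc32 cells treated with compounds for 24 hr at 37 deg C.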
A-T KAP1 phos: qHTS Assay for Identifying a Potential Treatment of Ataxia-Telangiectasia | AID 485349, 2010 | F2112 A-T fibroblasts, KAP-1 phosphorylation AlphaLISA; neocarzinostatin DNA damage 30 min before lysis | actives 0.19% (n = 320,000) | Potency, µM (highest dose often 57.5 µM), for inactives: at the highest dose activation, actives largely listed as activators; further: potency means the concentration at half of the fitted maximal effect; % of control where 0% means no effect; nearly all actives have a fitted effect of over 45% in size
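ATM-like activity read as KAP-1 phosphorylation via AlphaLISA donor/acceptor antibody pairs after lysis and 6 hr at 25C. Cells were ATM-null patient fibroblasts (F2112, hTERT), dosed 60 min, then exposed to the DSB inducer NCS for 30 min.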
TCR activator: Activators of T cell receptors: qHTS campaign; 330,000 tested, under 10 active; AID 504894, 2011; primary human leukocytes, anti-CD3, IL-2 HTRF, 48 h; Potency, µM (titrated, usually from 9.22 µM), without a hit: top-dose activation of IL-2 secretion, usual class: activators; further: % of control where 0% means no effect
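1) Mix primary human leukocytes, a-CD3 beads and compound. 2) Incubate 48 hr. 3) Add HTRF IL-2 reagents (a-IL-2-K, a-IL-2-d2).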
CCT modulator: High-Throughput Screening for Modulators of Cytosolic Chaperonin Activity | purified chaperonin ATPase assay, HTRF ADP detection, 30 min | activity change, % (no concentration beside the values), hits read low | actives 0.3% (n = 360,000) | AID 651819, 2012; in the data active means activity change below about -30%; further: on the % scale 0 is the no-effect control and ±100 the full control effect
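ATPase activity: ADP formed was measured by HTRF Transcreener (665/615 nm ratio) after 30 min at 37 deg C with 10 uM ATP. Compounds screened at one 76 uM concentration against 40 or 20 nM TRiC in Tris pH 7.4/KCl/MgCl2/DTT buffer.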
A549 tox-1: Nrf2 qHTS screen for inhibitors: counterscreen for cytotoxicity; A549 ARE-Fluc cells, CellTiter-Fluor viability, 18-24 h; Potency, µM (doses to about 46 µM), without a hit: top-dose activity change, negative = cytotoxicity, usual class: inhibitors; actives 0.16% (n = 390,000); further: potency means the concentration at half of the fitted maximal effect; on the % scale 0 is the no-effect control and ±100 the full control effect
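A549 ARE_Fluc cells in 5% FBS OPTI-MEM were exposed to compounds in concentration-response for 18-24 h at 37 deg C. Viability was read by CellTiter-Fluor fluorescence (Ex 405/Em 525) after 30 min, before the luciferase read.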
Nrf2 inh: Nrf2 qHTS screen for inhibitors. A549 ARE-Fluc reporter, luciferase luminescence, 18-24 h. Potency, µM (titrated, usually from 46 µM), for inactives: at the highest dose activity change, negative = inhibition, hits mostly inhibitors. actives 2.1% (n = 360,000). AID 504444, 2011; further: potency means the concentration at half of the fitted maximal effect; on the % scale 0 is the no-effect control and ±100 the full control effect; nearly all actives have a fitted effect of over 60% in size
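In this cell-based qHTS, ARE-driven firefly luciferase in A549 cells reports Nrf2 activity; the luminescent signal after BugLite lysis is the measured value, with a prior CellTiter-Fluor read for cell health.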
FLuc counter 3: Nrf2 qHTS screen for inhibitors: Purified Fluc Biochemical Counterscreen for Hit Validation | shares compounds with Nrf2 inh | purified firefly luciferase, luminescence inhibition | Potency, µM (highest dose often 57.5 µM), for inactives: at the top dose activity change, negative = inhibition, hits mostly inhibitors | actives 4% (n = 1,400) | AID 720522, 2013; further: potency means the concentration at half of the fitted maximal effect; on the % scale 0 is the no-effect control and ±100 the full control effect; nearly all actives have a fitted effect of over 65% in size
Target sequence (P08659 whole entry, looked up): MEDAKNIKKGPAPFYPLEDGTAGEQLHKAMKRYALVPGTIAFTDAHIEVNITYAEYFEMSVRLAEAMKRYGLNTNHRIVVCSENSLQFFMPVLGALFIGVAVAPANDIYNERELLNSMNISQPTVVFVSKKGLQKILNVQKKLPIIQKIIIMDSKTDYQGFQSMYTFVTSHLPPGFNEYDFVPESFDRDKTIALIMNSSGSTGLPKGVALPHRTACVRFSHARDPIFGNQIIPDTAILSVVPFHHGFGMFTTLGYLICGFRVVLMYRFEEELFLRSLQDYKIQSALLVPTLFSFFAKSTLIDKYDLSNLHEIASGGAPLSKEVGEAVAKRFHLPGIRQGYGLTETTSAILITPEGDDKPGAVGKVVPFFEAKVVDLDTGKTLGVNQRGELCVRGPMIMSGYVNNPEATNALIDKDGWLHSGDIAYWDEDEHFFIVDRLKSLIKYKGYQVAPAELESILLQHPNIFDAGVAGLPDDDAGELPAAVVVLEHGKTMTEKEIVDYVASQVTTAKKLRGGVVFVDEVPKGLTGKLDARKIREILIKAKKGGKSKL
A549 tox-2: Nrf2 qHTS screen for inhibitors: A549 ARE-Fluc Cytotoxicity Counterscreen for Hit Validation | Potency, µM (titrated, usually from 46.1 µM), inactives show at the top dose activity change, negative = cytotoxicity, most hits filed as inhibitors | A549 ARE-Fluc cells, cytotoxicity counterscreen | shares compounds with Nrf2 inh | AID 720523, 2013 | actives 2% (n = 1,400);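 further: potency means the concentration at half of the fitted maximal effect; cells exposed to compounds for 18 to 24 hours; on the % scale 0 is the no-effect control and ±100 the full control effect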
ARE-Fluc inh: Nrf2 qHTS screen for inhibitors: Nrf2 A549 ARE-Fluc Confirmation Assay for Hit Validation; Potency, µM (highest dose often 46.1 µM), without a hit: at the top dose activity change, negative = inhibition, usual class: inhibitors; A549 ARE-firefly luciferase reporter, luminescence; shares compounds with Nrf2 inh; actives 74% (n = 1,400); further: potency means the concentration at half of the fitted maximal effect; on the % scale 0 is the no-effect control and ±100 the full control effect; nearly all actives have a fitted effect of over 65% in size
Starred values were filed as active, the others as inactive; ? = inconclusive; · = no result shown; [ ] = another dose, or the depositor's remark. A selection: hits, their analogues and other compounds. The true share with any hit is near 2.6%. Unless noted, the call rests on the fitted dose curve; in most records, active means well fitted curve in the direction sought with a large enough effect; inconclusive means small, poorly fitted or top-dose-only effect, or another doubt; inactive means no such curve, though single readings can be large; an effect the other way counts as inactive or inconclusive.

SMILES | Nrf2 ARE act | A-T KAP1 phos | TCR activator | CCT modulator | A549 tox-1 | Nrf2 inh | FLuc counter 3 | A549 tox-2 | ARE-Fluc inh
CCCCCn1c2c(c(=N)c3ccccc31)CCC2 | 0% | 4% | -10% | -2 | -5% | 2.6µM* | 2% | -10% | 4.1µM*
CCCn1c(=N)c(C(=O)NC2CCCC2)cc2c(=O)n3cccc(C)c3nc21 | 0% | 7% | 0%[46.1 µM] | -1 | ? | 0% | · | · | ·
Cc1ccc(CSc2nnc(SCC(=O)N/N=C/C=C/c3ccco3)s2)cc1 | 16% | 4% | 13%[46.1 µM] | -1 | -2% | 10% | · | · | ·
Nc1cc(C(=O)O)c(N)c2c1C(=O)c1ccccc1C2=O | 2% | -23% | 4% | -3 | ? | ? | · | · | ·
CC1(C)O[C@@H]2C[C@H]3[C@@H]4CCC5=CC(=O)CC[C@]5(C)[C@@]4(F)[C@@H](O)C[C@]3(C)[C@]2(C(=O)CCl)O1 | 1% | 1% | -9% | 0 | -12% | 0.012µM* | 3% | -11% | 0.0082µM*
Cc1ccc(OCC(O)Cn2c3ccccc3c3ccccc32)cc1 (stereo not given) | 2% | -3% | -23% | -1 | -28% | ? | · | · | ·
CCC(Nc1ccc(-c2nc(-c3ccccn3)no2)cc1[N+](=O)[O-])c1ccccc1 (stereo not given) | 8% | · | · | · | -10% | -25% | · | · | ·
CCc1ccc(CNC(=O)CN(c2ccc(C)cc2)S(=O)(=O)N(C)C)cc1 | -1% | · | · | · | 0% | -14% | · | · | ·
O=C(Nc1ccccc1OC(=O)c1ccc(Cl)cc1)c1ccc(Cl)cc1 | ? | -3% | 13%[46.1 µM] | -1 | 2% | ? | · | · | ·
Cc1cc(C(=O)OCC(=O)N2CC(=O)Nc3ccccc32)c(C)n1-c1ccccc1 | 5% | -1% | -2%[46.1 µM] | -1 | 1% | ? | · | · | ·
Cc1cc(C[n+]2ccccc2)c2nsnc2c1 | 0% | 1% | 4% | 1 | -13% | ? | 0% | -11% | 2.6µM*
C=CCn1c(SCc2nc3ccccc3c(=O)[nH]2)nc2scc(C3CC3)c2c1=O | 6% | 6% | -3% | -1 | -17% | ? | · | · | ·
Cc1ccc(SCc2nc(-c3ccc(C(=O)Nc4cc(C)ccc4C)cc3)oc2C)cc1 | 1% | · | · | · | -3% | 5.8µM* | -2% | -6% | 7.3µM*
CC(=O)N1c2ccc(S(=O)(=O)N3CCC(C(=O)Nc4cccc(C)n4)CC3)cc2CC1C (stereo not given) | 2% | 4% | -3% | 2 | -15% | 1.5µM* | 0% | -8% | 5.8µM*
CCOC(=O)c1sc(NC(=O)c2cc(-c3ccccc3C)nc3ccccc23)c(C#N)c1C | 5% | -4% | -3% | 2 | ? | 4.1µM* | 12µM* | ? | 4.1µM*
CCOc1ccc(-n2c(-c3ccccc3)c[n+]3c2CCC3)cc1 | 0% | 2% | -14% | -1 | -6% | 2.3µM* | 1% | -10% | 16µM*
COc1cc(NC(=O)c2nc3cc(C)c(C)cc3n(C)c2=O)cc(OC)c1OC | -1% | · | · | · | -2% | 7% | · | · | ·
Cc1ccc(C(=O)OCC(=O)NC(=O)c2cccn2C)cc1 | -3% | 25% | -1% | 0 | 17% | 1.3µM* | -15% | 0% | 1.6µM*
COc1cc(OC)c(/C=C/c2cc[n+](C)c3ccccc23)c(OC)c1 | · | · | · | · | · | · | 0% | -28% | 3.7µM*
CCOc1ccc(S(=O)(=O)NCc2ccncc2)cc1NC(=O)c1ccccc1 | 0% | 9% | -1% | 1 | -13% | 0.46µM* | 4% | 0% | 3.7µM*
O=C(CN1C(=O)c2ccccc2S1(=O)=O)c1ccc2c(c1)OCCO2 | -4% | -4% | 0% | 0 | 12% | 0.073µM* | -22% | 11% | 5.2µM*
CCC(C)(C)NC(=O)C1CCC(CNS(=O)(=O)c2ccc3c(c2)CC(C)N3C(C)=O)CC1 (stereo not given) | 5% | · | · | · | -2% | ? | · | · | ·
COc1ccc(CC(=O)Nc2cccc(Cl)c2C)cc1S(=O)(=O)N1CCOCC1 | 0% | -4% | 2% | 0 | 7% | 12% | · | · | ·
C=CCOc1ccc(CN(C)C(=O)c2ccc(CNS(=O)(=O)c3ccc(C)c(C)c3)cc2)cc1 | 1% | 3% | -7% | 0 | ? | 9.2µM* | 0% | -25% | ?
Cc1ccc(OCCCC(=O)Nc2ccc(Cl)c(S(=O)(=O)N3CCOCC3)c2)cc1 | 3% | -6% | -1% | -1 | -13% | ? | · | · | ·
C/C(=N/NC(=O)CC1N=C(Cc2ccccc2)NNC1=O)c1cccnc1 (stereo not given) | 0% | 0% | · | 1 | 0% | 1% | · | · | ·
CN1/C(=C/c2cccc[n+]2C)Sc2ccccc21 | -1% | -15% | -9% | -2 | 12µM* | 0.82µM* | -1% | ? | 2.1µM*

Assay outcomes as filed in PubChem.
